A selection: hits, their analogues and other compounds. The true share with any hit is near 6.2%.
HT1080 IDH1KD tx: kills HT-1080 cells with IDH1 knockdown; HT-1080 IDH1 knockdown viability, ATP luminescence, 48 h; AID 686971; Potency, µM (series often up to 46.1 µM), most hits filed as cytotoxic; 360,000 compounds, 2% hits
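% activity derives from luminescence (CellTiter-Glo), normalised to DMSO and no-cell wells. HT-1080-IDH1KD cells, 750/well, had 48 h compound exposure at 37 °C.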
KB-3-1 tox: KB-3-1 parental cell cytotoxicity; Potency, µM (top dose mostly 46.1 µM), most hits filed as cytotoxic; KB-3-1 viability, CellTiter-Glo ATP luminescence, 72 h; 400,000 compounds, 1.4% hits; note: nearly all actives have a fitted effect of over 60% in size
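Parental KB-3-1 viability, qHTS format: 72 h compound exposure, 37 °C; CellTiter-Glo; media-only wells and DMSO plates as controls; concentration-effect fits on corrected data.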
ATXN2 expr inh: ATXN2 expression inhibition | HEK-293 ATXN2-luciferase reporter, luminescence, 24 h | Potency, µM (top dose mostly 57 µM), hits mostly inhibitors | 360,000 compounds, 0.72% hits | AID 1745845; note: nearly all actives have a fitted effect of over 55% in size
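qHTS (up to 57 uM final) was run with 24 h compound exposure of reporter cells at 37 °C. Each well was multiplexed: SteadyGlo luminescence measured ATXN2-luciferase expression after a fluorogenic Gly-Phe-AFC viability readout (25 uM final).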
KB-V1 cytotox: kills drug-selected multidrug resistant KB-V1 cells; Potency, µM (series often up to 46.1 µM), usual class: cytotoxic; KB-V1 MDR cells viability, CellTiter-Glo, 72 h; AID 1347076; 400,000 compounds, 3.4% hits; note: nearly all actives have a fitted effect of over 60% in size
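Cytotoxicity toward P-gp-expressing KB-V1 cells was determined as loss of CellTiter-Glo luminescence after 72 h at 37 degrees C. Compounds were tested in quantitative HTS format across a concentration range, with curves fitted to normalized data.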
HT1080NT lethal: kills 2HG-producing HT-1080-NT fibrosarcoma cells; 360,000 compounds, 1.6% hits; HT-1080-NT fibrosarcoma viability, CellTiter-Glo ATP luminescence, 48 h; Potency, µM (highest dose often 46.1 µM), actives largely listed as cytotoxic;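 note: NT is the 2HG producing partner of a matched IDH1 knockdown line; nearly all actives have a fitted effect of over 55% in size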
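HT-1080-NT fibrosarcoma cells (2HG-overproducing), 750 cells/well in RPMI with 5% FBS, dosed after 2 h and incubated 48 h at 37C. CellTiter-Glo luminescence normalized to DMSO and no-cell wells; concentration-response curves fitted and classed.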
S2 tox: cell viability loss in ATXN counter-screen; Potency, µM (series often up to 56.7 µM), usual class: cytotoxic; S2 cells (HEK-293 line with an ATXN2-luciferase reporter) viability, CellTiter-Fluor protease fluorescence, 24 h; 400,000 compounds, 0.49% hits; note: nearly all actives have a fitted effect of over 40% in size
A number is an active result. Calls come from the whole dose curve; as a rule, active = well fitted curve in the direction sought with a large enough effect; inconclusive = small, poorly fitted or top-dose-only effect, or another doubt; inactive = no such curve, though single readings can be large; an effect the other way counts as inactive or inconclusive.

Results for Cc1ccc(C(=O)Nc2cccc(C(F)(F)F)c2)cc1-c1ccc2nc(NCCN3CCOCC3)ncc2c1 ?
ATXN2 expr inh: 6.1µM

How did O=S(=O)(Nc1ccc(O)c(Sc2nc3ccccc3s2)c1)c1ccc(Cl)cc1 do in these assays?
HT1080 IDH1KD tx: inactive; KB-3-1 tox: inconclusive; ATXN2 expr inh: inactive; KB-V1 cytotox: 16µM; HT1080NT lethal: inactive; S2 tox: inactive

What do the screens show for `COc1ccc(C2=CC(=O)OC(C)(c3ccccc3)O2)cc1` (configuration not stated)?
HT1080 IDH1KD tx: inactive; KB-3-1 tox: inactive; ATXN2 expr inh: inactive; KB-V1 cytotox: 16.4µM; HT1080NT lethal: inactive; S2 tox: inactive

What do the screens show for `CCOc1ccc(N(CC(=O)NCc2cccc(OC)c2)S(=O)(=O)c2c(C)noc2C)cc1`?
HT1080 IDH1KD tx: inactive; KB-3-1 tox: inactive; ATXN2 expr inh: inactive; KB-V1 cytotox: 7.3µM; HT1080NT lethal: inactive; S2 tox: inactive

How did CCSCCCn1[nH]c2ccccc2c1=O do in these assays?
HT1080 IDH1KD tx: inactive; KB-3-1 tox: inactive; ATXN2 expr inh: inactive; KB-V1 cytotox: inconclusive; HT1080NT lethal: inactive; S2 tox: inactive

How did CCN1CCN(c2ncc3c(n2)CCN(CC(C)C)C3)CC1 do in these assays?
KB-3-1 tox: inactive; ATXN2 expr inh: inactive; KB-V1 cytotox: inactive; S2 tox: inactive

What do the screens show for `CC1CCCN(CCCOc2ccc(Br)cc2Cl)C1` (configuration not stated)?
HT1080 IDH1KD tx: 21µM; KB-3-1 tox: inactive; ATXN2 expr inh: inactive; KB-V1 cytotox: inconclusive; HT1080NT lethal: 16µM; S2 tox: inactive

What do the screens show for `CCN(CC)C(=O)[C@H]1CC(CC(=O)NC/C=C(\C)CCC=C(C)C)C(=O)N2CCc3c([nH]c4ccc(OC)cc34)[C@]12C` (some centres not stated)?
HT1080 IDH1KD tx: 16.4µM; KB-3-1 tox: inconclusive; ATXN2 expr inh: inconclusive; KB-V1 cytotox: inconclusive; HT1080NT lethal: inconclusive; S2 tox: 25.1µM

How did CCOC(=O)/C(=C\c1cccnc1)C(=O)c1cc(C(C)=O)c(Nc2ccccc2)s1 do in these assays?
HT1080 IDH1KD tx: 4.1µM; KB-3-1 tox: 3.3µM; ATXN2 expr inh: 3.5µM; KB-V1 cytotox: 6.5µM; HT1080NT lethal: 5.8µM; S2 tox: 4.5µM

What do the screens show for `CCOC(=O)c1cc(-c2ccc(C)cc2)n(CC(=O)NC2CCCCCC2)c1C`?
KB-3-1 tox: inconclusive; ATXN2 expr inh: inactive; KB-V1 cytotox: inactive; S2 tox: inactive

How did O=C(COc1ccc(C(=O)c2ccccc2)cc1)NCc1ccc(F)cc1 do in these assays?
HT1080 IDH1KD tx: 2.31µM; KB-3-1 tox: inconclusive; ATXN2 expr inh: inactive; KB-V1 cytotox: inconclusive; HT1080NT lethal: 2.06µM; S2 tox: inconclusive

How did CCOc1ccc(S(=O)(=O)N(CC(=O)Nc2ccc(OC)cc2OC)c2ccccc2)cc1 do in these assays?
KB-3-1 tox: inactive; ATXN2 expr inh: inactive; KB-V1 cytotox: inactive; S2 tox: inactive

What do the screens show for `Cc1nc2ccc(NC(=O)c3cccc(S(=O)(=O)N(C)c4ccccc4)c3)cc2s1`?
HT1080 IDH1KD tx: inconclusive; KB-3-1 tox: inconclusive; ATXN2 expr inh: 28.2µM; KB-V1 cytotox: inconclusive; HT1080NT lethal: inconclusive; S2 tox: inconclusive

Results for c1ccc2cc(CCO[C@H]3CCCCO3)ncc2c1 ?
HT1080 IDH1KD tx: inactive; KB-3-1 tox: inactive; ATXN2 expr inh: inconclusive; KB-V1 cytotox: inactive; HT1080NT lethal: inactive; S2 tox: inactive

How did NC(=O)c1ccc(NC(=O)C#Cc2ccccc2)cc1 do in these assays?
HT1080 IDH1KD tx: 16.4µM; KB-3-1 tox: 23.1µM; ATXN2 expr inh: inactive; KB-V1 cytotox: inactive; HT1080NT lethal: 20.6µM; S2 tox: inconclusive

Results for Cc1ccc(CNC(=O)CCCCn2c(=O)c3ccccc3n(Cc3ccc(Cl)cc3)c2=O)cc1 ?
KB-3-1 tox: inactive; ATXN2 expr inh: inactive; KB-V1 cytotox: inactive; S2 tox: inactive

What do the screens show for `CCOc1ccccc1NC(=O)C1CCN(S(=O)(=O)c2cccs2)CC1`?
KB-3-1 tox: inactive; ATXN2 expr inh: inactive; KB-V1 cytotox: inactive; S2 tox: inactive

What do the screens show for `COC(=O)c1ccccc1NC(=O)Cn1c(=O)n(CCC(=O)NCc2ccc3c(c2)OCO3)c(=O)c2ccccc21`?
KB-3-1 tox: inactive; ATXN2 expr inh: inactive; KB-V1 cytotox: inactive; S2 tox: inactive

What do the screens show for `COc1cc(S(=O)(=O)n2ccnc2C(C)C)ccc1Br`?
KB-3-1 tox: inactive; ATXN2 expr inh: inactive; KB-V1 cytotox: inactive; S2 tox: inactive

What do the screens show for `COCCNC(=O)c1c[nH]c2ccc(S(=O)(=O)N3CCc4ccccc43)cc2c1=O`?
HT1080 IDH1KD tx: 2.3µM; KB-3-1 tox: inconclusive; KB-V1 cytotox: inactive; HT1080NT lethal: 2.3µM; S2 tox: inactive

What do the screens show for `CCOc1cccc(-c2nnc3sc(-c4cc(OC)c(OC)c(OC)c4)nn23)c1`?
HT1080 IDH1KD tx: inactive; KB-3-1 tox: inconclusive; ATXN2 expr inh: inactive; KB-V1 cytotox: 8.2µM; HT1080NT lethal: inactive; S2 tox: inconclusive

How did CCOc1cccc2sc(N(CCN(CC)CC)C(=O)c3ccco3)nc12 do in these assays?
KB-3-1 tox: inactive; ATXN2 expr inh: inactive; KB-V1 cytotox: inactive; S2 tox: inconclusive

What do the screens show for `COc1cc(/C=C2\SC(N)=NC2=O)cc(Cl)c1O`?
HT1080 IDH1KD tx: inactive; KB-3-1 tox: inactive; KB-V1 cytotox: inactive; HT1080NT lethal: inactive; S2 tox: inconclusive

Results for Cc1ccc(-c2ccc(CN3C(C(C)C)C(=O)N(Cc4cn(CCC5OCCO5)nn4)CCS3(=O)=O)cc2)c(C)c1 (configuration not stated) ?
HT1080 IDH1KD tx: 23µM; KB-3-1 tox: inconclusive; ATXN2 expr inh: inconclusive; KB-V1 cytotox: inconclusive; HT1080NT lethal: inconclusive; S2 tox: inconclusive

Results for CCc1ccc(-c2nn(CC(=O)NCc3ccccc3)c3c2cnc2ccc(C)cc23)cc1 ?
KB-3-1 tox: inactive; ATXN2 expr inh: inactive; KB-V1 cytotox: inconclusive; S2 tox: inactive

From PubChem
